Screening results (PubChem)
ERK EGF block: inhibitors of EGF-stimulated ERK signaling pathway | AID 1454 | hit rate 0.41% among 130,000 | HEK293-V1b, EGF-stimulated phospho-ERK AlphaScreen | Potency, µM (top dose mostly 11.5 µM), for the others: at the highest dose activity change, negative = inhibition, usual class: inhibitors;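 also: potency is read from the fitted curve at half-maximal effect; plate controls were stimulated vehicle wells for no effect and unstimulated vehicle basal for full effect; nearly all actives have a fitted effect of over 55% in size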
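Phospho-ERK1/2 measured by AlphaScreen (SureFire) after 5 min 25 nM EGF stimulation of V1b-expressing HEK293 cells preincubated 30 min at 37C with titrated compounds; data scaled to DMSO and EGF controls, Hill-fitted AC50.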
pERK EGF inh: reduces EGF-stimulated ERK phosphorylation in HEK293 cells; HEK293 EGF-stimulated ERK phosphorylation, AlphaScreen; hit rate 60% among 60; Potency, µM (titrated, usually from 57.5 µM), for inactives: top-dose activity change, negative = inhibition, usual class: inhibitors; AID 1725; shares compounds with ERK EGF block
cRaf kinase inh: blocks human c-Raf kinase activity | shares compounds with ERK EGF block | c-Raf kinase inhibition, homogeneous biochemical assay | activity change, negative = inhibition, % at 76.9 µM | 70 tested, under 10 active
Target sequence (P04049 whole entry, looked up): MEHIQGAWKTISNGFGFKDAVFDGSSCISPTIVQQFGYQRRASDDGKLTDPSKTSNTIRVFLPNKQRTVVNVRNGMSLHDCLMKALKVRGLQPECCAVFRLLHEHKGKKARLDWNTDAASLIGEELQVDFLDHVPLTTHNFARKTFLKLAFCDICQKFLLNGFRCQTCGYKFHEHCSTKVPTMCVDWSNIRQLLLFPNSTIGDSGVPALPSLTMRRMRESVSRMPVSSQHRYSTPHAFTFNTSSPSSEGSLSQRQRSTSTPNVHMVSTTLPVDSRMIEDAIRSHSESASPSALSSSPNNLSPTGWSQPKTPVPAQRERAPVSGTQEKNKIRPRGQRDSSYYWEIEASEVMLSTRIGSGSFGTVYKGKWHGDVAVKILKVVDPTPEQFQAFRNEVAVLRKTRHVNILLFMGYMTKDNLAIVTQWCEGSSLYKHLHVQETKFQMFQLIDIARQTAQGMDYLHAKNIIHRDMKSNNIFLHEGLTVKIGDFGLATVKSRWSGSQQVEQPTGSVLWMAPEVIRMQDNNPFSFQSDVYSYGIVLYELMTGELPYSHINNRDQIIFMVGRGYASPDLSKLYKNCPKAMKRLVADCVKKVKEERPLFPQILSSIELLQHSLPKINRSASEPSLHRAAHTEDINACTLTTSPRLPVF
MEK1 kinase inh: ERK pathway inhibitors follow-up: human MEK1 kinase inhibition; shares compounds with ERK EGF block; homogeneous MEK kinase activity assay, ERK pathway; Potency, µM (series often up to 76.9 µM), inactives show top-dose activity change, negative = inhibition, most hits filed as inhibitors; 70 tested, under 10 active; AID 1732
Active calls of the source: *; ? = inconclusive; ! = not confirmed by another sample; [ ] = remark or other dose. The sample as a whole holds a higher share of hits than the screen did. Calls follow the shape of the dose curve; as a rule, active = well fitted curve in the direction sought with a large enough effect; inconclusive = small, poorly fitted or top-dose-only effect, or another doubt; inactive = no such curve, though single readings can be large; an effect the other way counts as inactive or inconclusive.

SMILES	ERK EGF block	others
CC1C(=O)OC2C1CC[C@@]1(C)C=CC(=O)[C@@]3(C)O[C@@]213 (some centres not stated)	7%
O=C(c1csnn1)N1CCC2(CC1)CN(Cc1ccncc1)C2	7%
Cc1ccsc1C(=O)C1CCCN(Cc2cnc(N(C)C)s2)C1 (configuration not stated)	-2%
COC(=O)C1=CO[C@@H](C)[C@@H]2CN3CC[C@]4(C(=O)Nc5c4ccc(OC)c5OC)[C@H]3C[C@H]12	-5%
COC(=O)C12CC3=C[C@H](CC3=O)Cc3ccccc3[C@@H]1CNC2=O (some centres not stated)	-2%
O=C1C(Cl)=C(Cl)C(=O)C(Cl)=C1Cl	10µM*
CCN1C[C@]2(C)CC[C@H](O)[C@@]34C5C[C@@H]6[C@@H](OC)C[C@@](O)(C5[C@H]6O)[C@@H](CC23)[C@@H]14 (some centres not stated)	5%
O=CN1CCCCC1C1CC[C@H]2CCCCN2C1 (some centres not stated)	1%
Cc1ccccc1-n1c(/C=C/c2ccccn2)nc2ccccc2c1=O	-9%[57.5 µM]
ClC1=C(Cl)C(Cl)=C(Cl)C1=C/C=C/c1ccccc1	11µM*
O=C1NC(=O)C(=Cc2coc3ccccc3c2=O)C(=O)N1	-10%
OCC[n+]1c2ccccc2nc2ccc(N3CCOCC3)cc21	14µM*
CC(C)=CCCC1(C)C=Cc2c(O)c3c(c(CC=C(C)C)c2O1)OC12C(=CC4CC1C(C)(C)OC2(C/C=C(/C)C(=O)O)C4=O)C3=O (configuration not stated)	16µM*
NCC(=O)c1ccccc1	21%
[N-]=[N+]=CC(=O)OCC(N)C(=O)O (configuration not stated)	8%
O=C(CC[N+](=O)[O-])OCC1OC(O)C(OC(=O)CC[N+](=O)[O-])[C@@H](OC(=O)CC[N+](=O)[O-])C1OC(=O)CC[N+](=O)[O-] (some centres not stated)	16%
CCCCC/C=C\C/C=C\C/C=C\C/C=C\CCCC(=O)N[C@H](C)CO	-8%
O=C1NC(=S)NC(=O)C1=Cc1cccc2cc3ccccc3cc12	28µM*
C=C1C2C[C@]3(C4CC5[C@@]6(C)CC[C@H](O)[C@@]5(C3CC2=O)C4[N+]([O-])(CC)C6)[C@@H]1O (some centres not stated)	-1%
C[n+]1c(-c2ccccc2)cc(-c2ccc(Cl)cc2)cc1-c1ccccc1	5%
CNc1ccc2oc(C[C@H]3O[C@]4(CC[C@H]3C)O[C@H]([C@H](C)C(=O)c3ccc[nH]3)[C@H](C)C[C@H]4C)nc2c1C(=O)O	-15%
CCN1C[C@]2(C)CC[C@H](OC)[C@@]34[C@H]1C1(OCO[C@@]15C[C@H](OC)C1C[C@]3(O)C5[C@H]1OC)[C@@H](O)[C@H]24	11%
CN1CC[C@@]2(CCCN(C(=O)Oc3ccccc3)C2)C1	5%
C=C(C)CN1CC[C@@]23c4c5ccc(O)c4O[C@H]2c2[nH]c4ccccc4c2C[C@]3(O)[C@@H]1C5	-12%
C=C(C)CN1CC[C@]23c4c5ccc(O)c4O[C@H]2c2[nH]c4ccccc4c2C[C@@]3(O)C1C5	16µM*
SMILES	ERK EGF block	others
Clc1ccc(Cl)cc1	14%
CCCc1cc2c(n1Cc1ccco1)C(C)C1CN(C(=O)c3ccccc3)C(C)(C(=O)OC)C21 (configuration not stated)	-5%
CC(=O)O[C@@H]1C[C@@]2(C)C(c3ccoc3)C[C@H]3O[C@]32[C@]2(C)C(=O)C(O)=C3C(C)(C)C(=O)C=C[C@]3(C)C12 (some centres not stated)	-15%
Cc1cccc(-n2c(-c3cccs3)nc3ccccc3c2=O)c1	12%
Oc1ccc2c3c1O[C@H]1c4[nH]c5ccccc5c4C[C@@]4(O)C(C2)N(CC2CC2)CCC314 (some centres not stated)	16%
O=C1NC(=O)C(=Cc2ccccc2Oc2ccc(F)cc2)C(=O)N1	4µM*	pERK EGF inh=2%;cRaf kinase inh=-8;MEK1 kinase inh=?
CN(C)c1ccc(C=C2C(=O)NC(=S)NC2=O)cc1[N+](=O)[O-]	4%
CC(=O)[C@H]1CC[C@H]2[C@@H]3CCC4=CC(=O)CC[C@]4(C)[C@H]3CC[C@]12C	14µM*!
Oc1ccc2c3c1O[C@H]1c4oc5ccccc5c4C[C@@]4(O)C(C2)N(CC2CC2)CCC314 (some centres not stated)	12%
CCCCC/C=C\C/C=C\C/C=C\CCCCC(=O)NCCc1ccc(O)c(O)c1	-4%
C[C@@]12CCC(=O)C=C1C=C[C@H]1[C@H]3CC[C@](O)(CCC(=O)O)[C@]3(C)CC[C@@H]12	6%[25.7 µM]
CC1=C(O)C(=O)C=C2C1=CC=C1[C@]2(C)CC[C@@]2(C)C3C[C@](C)(C(=O)O)CC[C@@]3(C)CC[C@@]12C (some centres not stated)	16µM*
COC1=C[C@H]2[C@H]3Cc4ccc(OC)c(O)c4[C@@]2(CCN3C)CC1=O	-10%
CC(C)CCCC1(C)C=Cc2c(O)c3c(c(CCC(C)C)c2O1)OC12C(CC4CC1C(C)(C)OC2(CCC(C)C(=O)O)C4O)C3=O (configuration not stated)	5%
CCC1CN2CCC1CC2C(O)c1ccnc2ccc(OC)cc12 (configuration not stated)	-4%
CC(C)CN1CC2(CCN(C(=O)c3ccncc3)CC2)C1	6%
CC[C@@H]1[C@@H]2C[C@H]3[C@H]4N(C)c5ccccc5[C@@]45C[C@@H]([C@@H]2[C@@H]5O)N3[C@H]1O	15%[25.7 µM]
Cc1ccsc1C(=O)C1CCCN(Cc2ccccc2O)C1 (configuration not stated)	-5%
c1ccc(-c2cc(-c3ccccc3)[n+](-c3ccccc3)c(-c3ccccc3)c2)cc1	22µM*
N#CC(C#N)=NNc1ccc(OC(F)(F)F)cc1	-8%
CCN1C(=O)NC(=O)/C(=C/c2cc(C)n(-c3sc(C)c(C)c3C#N)c2C)C1=O	?	pERK EGF inh=-4%;cRaf kinase inh=-9;MEK1 kinase inh=?
CO[C@H]1C=C2CCN(C)[C@@H]2[C@@H]2c3cc4c(cc3C(=O)O[C@H]21)OCO4	4%[25.7 µM]
NCC[C@H](O)C(=O)N[C@H]1C[C@@H](N)[C@@H](O[C@H]2O[C@@H](CN)[C@@H](O)[C@@H](O)[C@@H]2N)[C@@H](O[C@H]2O[C@@H](CO)[C@@H](O)[C@@H]2O)[C@@H]1O	6%[25.7 µM]
